Bioassay records as filed in PubChem BioAssay.
An excerpt weighted towards active compounds, which were near 1.2% of everything screened.
PLK1 kinase inh: human PLK1 kinase inhibitors, primary screen, biochemical, TR-FRET. Serine/threonine-protein kinase PLK1 (Homo sapiens), P53350. recombinant PLK1 kinase, TR-FRET peptide phosphorylation. inhibition, % at 10 µM. hit rate 0.53% among 97,000;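 active = inhibition of 50% or more in the single-concentration screen; inactive = inhibition below 50%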;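 note: 0% = DMSO max control and 100% = H-89 dihydrochloride min control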
Plk1 PBD FP: Plk1 polo box domain binding inhibitors, primary screen, biochemical, fluorescence polarization; Serine/threonine-protein kinase PLK1 (Homo sapiens), P53350; Plk1 PBD phosphopeptide binding; inhibition, %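 (tested at about 20 µM)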; hit rate 0.13% among 97,000; AID 693, 2007; in the data active = inhibition above about 34%, passing the limit was not always enough
PTPN22 inh 2: PTPN22 phosphatase inhibitors, primary screen, biochemical, DiFMUP fluorescence, 2 µM; inhibition, % at 2 µM; Tyrosine-protein phosphatase non-receptor type 22 (Homo sapiens), Q9Y2R2; hit rate 0.21% among 96,000; recombinant LYP catalytic domain;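 active = inhibition at 2 µM at or above a set limit, the screen mean plus 3 SD, cut at about 24% in these data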;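 note: 0% = DMSO with enzyme and 100% = enzyme fully blocked by orthovanadate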
EphB4 ephrin blk: EphB4-ephrin-B2 interaction antagonists, primary screen, biochemical, TNYL-RAW peptide probe, fluorescence polarization; Ephrin type-B receptor 4 (Homo sapiens), P54760; EphB4 LBD / TNYL-RAW-Alexa532 peptide; inhibition, % at 7 µM; hit rate 0.15% among 97,000;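 active = inhibition above the screen-wide mean inhibition plus 3 SD, cut at about 15% in these data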;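 note: 0% = DMSO wells and 100% = excess unlabeled TNYL-RAW peptide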
PTPN22 act: LYP phosphatase activators, primary screen, biochemical, DiFMUP fluorescence, 2 µM; recombinant LYP; 0 = plate median, 100 = signal doubled; activation, % at 2 µM; hit rate 0.11% among 96,000; AID 697, 2007;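 active = activation at 2 µM above a set limit, the mean plus 5 SD, cut at about 37% in these data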
* hit, by the source's call; · = not tested or not shown.

SMILES	PLK1 kinase inh	Plk1 PBD FP	PTPN22 inh 2	EphB4 ephrin blk	PTPN22 act
COCCN(C(=O)C(C)C)c1nnc(-c2ccc(C)cc2)s1	-2	-6	8	9	-6
CN1CC2=Cc3ccccc3OC23Oc2ccccc2C=C3C1	-3	-4	1	2	-2
Cc1cccc(CS(=O)(=O)Cc2ccc(C(=O)NCc3ccco3)o2)c1	-12	-2	0	0	-3
Cc1cc(C(C)(C)C)cc(C)c1COC(=O)C1CCC(=O)N1 (stereo unspecified)	-2	-22	27*	-8	-28
O=C(CCn1[nH]c(=O)c2ccccc2c1=O)N1CCOCC1	-2	1	-8	1	7
COc1ccc(NS(=O)(=O)c2ccc(S(=O)(=O)N3CCCC3)cc2)cc1Cl	-7	-26	3	0	-6
CC(C)C(CCNC(=O)CC(Cc1ccccc1)c1ccco1)c1ccco1 (stereo unspecified)	-9	-20	24*	0	-21
Cc1[nH]nc2c1C1(CCC(c3ccccc3)CC1)C(C#N)=C(N)O2 (stereo unspecified)	60*	-35	-5	4	4
O=C(O)CCCN1C(=O)/C(=C/c2ccc(-c3nc4ccccc4s3)o2)SC1=S	-16	-26	41*	-5	-38
CCCCNS(=O)(=O)c1ccc(NS(=O)(=O)c2c(C)cc(C)cc2C)cc1	6	-16	28*	6	-29
CCn1c(SC(C)C)nnc1-c1c[nH]c2ccccc12	65*	-9	·	-6	·
Cc1cc(C)c(C#N)c(N2CCN(CCOc3ccc(Cl)cc3)CC2)n1	-10	-12	3	-2	-4
CCNC(=O)CN(c1ccc(CC)cc1)S(C)(=O)=O	-4	24	4	1	-4
FC(F)Sc1ccc(Nc2ncnc3nc[nH]c23)cc1	60*	9	-13	-6	10
COc1cnc(-c2ccccn2)nc1Sc1ccc(Cl)cc1	-40	27	30*	-2	-28
Cc1csc(NC(=O)CSc2nc(C(C)C)nc3c2c(=O)n(C)c(=O)n3C)n1	66*	12	·	0	·
CCNS(=O)(=O)c1ccc(NS(=O)(=O)c2cc(C)ccc2C)cc1	-16	14	-3	-2	3
CCOC(=O)C1C(c2ccccc2)C(C(=O)OCC)C1c1ccccc1 (stereo unspecified)	-7	1	-7	4	2
Cc1ccc(-c2nnc(N3CCN(C(=O)CN4C(=O)c5ccccc5C4=O)CC3)c3ccccc23)cc1	-4	36	-3	9	5
CN(C)c1ccc(C2N3CC4(C)CN2CC(C)(C3)C4O)cc1 (stereo unspecified)	62*	-19	·	-12	·
O=C(NC(C(=O)N/N=C/c1ccccc1)c1n[nH]c(=O)c2ccccc12)c1ccccc1 (stereo unspecified)	-16	-15	26*	1	-24
Cc1nn(-c2ccccc2)c(Cl)c1/C=N/Nc1ccc(S(=O)(=O)Nc2ccccc2C(=O)O)cc1[N+](=O)[O-]	2	-4	24*	2	-22
C1=Nc2c(Nc3ccccc3)ncnc2Oc2ccccc21	1	-1	-2	3	-1
Cc1ccc(S(=O)(=O)n2nc(-c3ccco3)nc2SCc2ccccc2)cc1	-12	-23	5	8	-3
CCCCN(CCCC)CP(=O)(c1ccccc1)c1ccccc1	6	-3	5	-2	-6
Cc1ccc(C)c(OCC(=O)N/N=C/c2c(C)nn(-c3ccccc3)c2Cl)c1	-1	6	28*	-2	-29
CCNc1c2c3c(cccc3n(C)c1=O)C(=O)c1ccccc1-2	-101	-106	-9	26*	7
C=CCn1c(NCCc2ccccc2)nc2c1c(=O)n(C)c(=O)n2C	-5	19	14	16*	-12
CCSc1c(C(=O)NC)ccc2c1C(=O)c1ccccc1C2=O	-14	15	8	-1	-6
COc1cc(/C=N/c2oc(-c3ccccc3)cc2C#N)ccc1O	-7	-18	-3	4	5
